# Out of some 5,500 compounds screened, about 2,000 (36%) were called active. Another 18% or so got no clear call; they are omitted. This is one part of the list. Values without a mark were called inactive. No stated cut-off is given here; in the data, active means normalized growth mostly below about 0.91 (no sharp cut-off); inconclusive means no clear call, values can overlap the other calls; inactive means mostly above about 0.92.
# Experiment: chemical genetic growth profiling, strain panel (AID 1159580);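 further: tested at 20 µM; growth read once vehicle control cultures reached saturation at 30 °C; 1 = growth at the plate median or of vehicle wells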
# Details: growth OD
structure (smiles),measurement,setting,value
CC(=O)Oc1ccc2c(c1)CCC1C2CC[C@@]2(C)C1CC[C@@H]2OC(C)=O (stereo not given in full),normalized growth,"S. cerevisiae deletion strains, locus YJR075W, strain HOC1, stronger effect = lower value",0.957
same,normalized growth,"S. cerevisiae deletion strains, locus YKL009W, strain mrt4, stronger effect = lower value",0.956
same,normalized growth,"S. cerevisiae deletion strains, locus YKL068W, stronger effect = lower value",0.971
same,normalized growth,"S. cerevisiae deletion strains, locus YKL085W, strain MDH1 (second series), stronger effect = lower value",0.959
same,normalized growth,"S. cerevisiae deletion strains, locus YKL085W, strain MDH1, stronger effect = lower value",0.959
same,normalized growth,"S. cerevisiae deletion strains, locus YKL160W, strain elf1, stronger effect = lower value",1
same,normalized growth,"S. cerevisiae deletion strains, locus YKL190W, strain CNB1, stronger effect = lower value",0.961
same,normalized growth,"S. cerevisiae deletion strains, locus YKR001C, strain vps1, stronger effect = lower value",0.98
same,normalized growth,"S. cerevisiae deletion strains, locus YKR026C, strain gcn3, stronger effect = lower value",0.973
same,normalized growth,"S. cerevisiae deletion strains, locus YKR091W, strain srl3, stronger effect = lower value",0.99
same,normalized growth,"S. cerevisiae deletion strains, locus YLL001W, strain dnm1, stronger effect = lower value",0.96
same,normalized growth,"S. cerevisiae deletion strains, locus YLL026W, stronger effect = lower value",0.991
same,normalized growth,"S. cerevisiae deletion strains, locus YLL041C, strain sdh2, stronger effect = lower value",0.996
same,normalized growth,"S. cerevisiae deletion strains, locus YLR027C, strain aat2, stronger effect = lower value",0.997
same,normalized growth,"S. cerevisiae deletion strains, locus YLR039C, strain RIC1, stronger effect = lower value",0.838
same,normalized growth,"S. cerevisiae deletion strains, locus YLR058C, strain SHM2, stronger effect = lower value",0.968
same,normalized growth,"S. cerevisiae deletion strains, locus YLR102C, strain apc9, stronger effect = lower value",0.968
same,normalized growth,"S. cerevisiae deletion strains, locus YLR113W, strain HOG1, stronger effect = lower value",0.911
same,normalized growth,"S. cerevisiae deletion strains, locus YLR221C, strain rsa3, stronger effect = lower value",0.958
same,normalized growth,"S. cerevisiae deletion strains, locus YLR258W, strain gsy2, stronger effect = lower value",0.991
same,normalized growth,"S. cerevisiae deletion strains, locus YLR262C, strain YPT6 (second series), stronger effect = lower value",0.663 (active)
same,normalized growth,"S. cerevisiae deletion strains, locus YLR262C, strain YPT6, stronger effect = lower value",0.729
same,normalized growth,"S. cerevisiae deletion strains, locus YLR268W, strain sec22, stronger effect = lower value",0.986
same,normalized growth,"S. cerevisiae deletion strains, locus YLR320W, strain mms22, stronger effect = lower value",0.908
same,normalized growth,"S. cerevisiae deletion strains, locus YLR330W, strain CHS5, stronger effect = lower value",0.981
same,normalized growth,"S. cerevisiae deletion strains, locus YLR342W, strain FKS1 (second series), stronger effect = lower value",1.03
same,normalized growth,"S. cerevisiae deletion strains, locus YLR342W, strain FKS1, stronger effect = lower value",0.969
same,normalized growth,"S. cerevisiae deletion strains, locus YLR357W, strain rsc2, stronger effect = lower value",1
same,normalized growth,"S. cerevisiae deletion strains, locus YLR370C, strain arc18, stronger effect = lower value",0.977
same,normalized growth,"S. cerevisiae deletion strains, locus YLR371W, strain rom2, stronger effect = lower value",0.981
same,normalized growth,"S. cerevisiae deletion strains, locus YLR384C, strain iki3, stronger effect = lower value",0.985
same,normalized growth,"S. cerevisiae deletion strains, locus YLR418C, strain cdc73, stronger effect = lower value",0.963
same,normalized growth,"S. cerevisiae deletion strains, locus YML016C, strain PPZ1, stronger effect = lower value",0.974
same,normalized growth,"S. cerevisiae deletion strains, locus YML032C, strain rad52, stronger effect = lower value",0.974
same,normalized growth,"S. cerevisiae deletion strains, locus YML120C, strain ndi1, stronger effect = lower value",0.97
same,normalized growth,"S. cerevisiae deletion strains, locus YML124C, strain tub3, stronger effect = lower value",0.965
same,normalized growth,"S. cerevisiae deletion strains, locus YMR058W, strain fet3, stronger effect = lower value",1
same,normalized growth,"S. cerevisiae deletion strains, locus YMR078C, strain ctf18, stronger effect = lower value",0.964
same,normalized growth,"S. cerevisiae deletion strains, locus YMR125W, strain sto1, stronger effect = lower value",0.994
same,normalized growth,"S. cerevisiae deletion strains, locus YMR129W, stronger effect = lower value",0.989
same,normalized growth,"S. cerevisiae deletion strains, locus YMR205C, strain PFK2, stronger effect = lower value",0.947
same,normalized growth,"S. cerevisiae deletion strains, locus YMR223W, strain ubp8, stronger effect = lower value",0.984
same,normalized growth,"S. cerevisiae deletion strains, locus YMR231W, strain pep5, stronger effect = lower value",1.02
same,normalized growth,"S. cerevisiae deletion strains, locus YMR263W, strain SAP30, stronger effect = lower value",0.967
same,normalized growth,"S. cerevisiae deletion strains, locus YMR307W, strain GAS1, stronger effect = lower value",1.12
same,normalized growth,"S. cerevisiae deletion strains, locus YNL067W, strain RPL9B, stronger effect = lower value",0.957
same,normalized growth,"S. cerevisiae deletion strains, locus YNL071W, strain lat1, stronger effect = lower value",0.97
same,normalized growth,"S. cerevisiae deletion strains, locus YNL128W, strain TEP1, stronger effect = lower value",0.986
same,normalized growth,"S. cerevisiae deletion strains, locus YNL183C, strain NPR1, stronger effect = lower value",0.894
same,normalized growth,"S. cerevisiae deletion strains, locus YNL209W, strain ssb2, stronger effect = lower value",1.02
same,normalized growth,"S. cerevisiae deletion strains, locus YNL233W, strain BNI4, stronger effect = lower value",0.938
same,normalized growth,"S. cerevisiae deletion strains, locus YNL248C, strain rpa49, stronger effect = lower value",0.986
same,normalized growth,"S. cerevisiae deletion strains, locus YNL250W, strain rad50, stronger effect = lower value",0.972
same,normalized growth,"S. cerevisiae deletion strains, locus YNL271C, strain bni1, stronger effect = lower value",0.996
same,normalized growth,"S. cerevisiae deletion strains, locus YNL298W, strain CLA4, stronger effect = lower value",0.969
same,normalized growth,"S. cerevisiae deletion strains, locus YNL307C, strain MCK1, stronger effect = lower value",0.958
same,normalized growth,"S. cerevisiae deletion strains, locus YNL322C, strain KRE1 (second series), stronger effect = lower value",0.988
same,normalized growth,"S. cerevisiae deletion strains, locus YNR049C, strain mso1, stronger effect = lower value",0.99
same,normalized growth,"S. cerevisiae deletion strains, locus YNR052C, strain pop2, stronger effect = lower value",0.985
same,normalized growth,"S. cerevisiae deletion strains, locus YOL006C, strain TOP1, stronger effect = lower value",0.796
same,normalized growth,"S. cerevisiae deletion strains, locus YOL012C, strain htz1",1.06
same,normalized growth,"S. cerevisiae deletion strains, locus YOL147C, strain pex11, stronger effect = lower value",0.969
same,normalized growth,"S. cerevisiae deletion strains, locus YOR001W, strain rrp6, stronger effect = lower value",0.972
same,normalized growth,"S. cerevisiae deletion strains, locus YOR061W, strain CKA2, stronger effect = lower value",0.937
same,normalized growth,"S. cerevisiae deletion strains, locus YOR069W, strain VPS5, stronger effect = lower value",0.987
same,normalized growth,"S. cerevisiae deletion strains, locus YOR070C, strain gyp1, stronger effect = lower value",1.01
same,normalized growth,"S. cerevisiae deletion strains, locus YOR080W, strain dia2, stronger effect = lower value",1.02
same,normalized growth,"S. cerevisiae deletion strains, locus YOR083W, strain WHI5, stronger effect = lower value",0.936
same,normalized growth,"S. cerevisiae deletion strains, locus YOR106W, strain vam3, stronger effect = lower value",1.03
same,normalized growth,"S. cerevisiae deletion strains, locus YOR136W, strain idh2, stronger effect = lower value",0.982
same,normalized growth,"S. cerevisiae deletion strains, locus YOR144C, strain elg1, stronger effect = lower value",0.968
same,normalized growth,"S. cerevisiae deletion strains, locus YOR184W, strain ser1, stronger effect = lower value",0.906
same,normalized growth,"S. cerevisiae deletion strains, locus YOR231W, strain MKK1, stronger effect = lower value",0.923
same,normalized growth,"S. cerevisiae deletion strains, locus YOR265W, strain rbl2, stronger effect = lower value",0.992
same,normalized growth,"S. cerevisiae deletion strains, locus YOR270C, strain vph1, stronger effect = lower value",0.968
same,normalized growth,"S. cerevisiae deletion strains, locus YOR290C, strain snf2, stronger effect = lower value",0.968
same,normalized growth,"S. cerevisiae deletion strains, locus YOR316C, strain cot1, stronger effect = lower value",0.965
same,normalized growth,"S. cerevisiae deletion strains, locus YPL051W, strain arl3, stronger effect = lower value",1.01
same,normalized growth,"S. cerevisiae deletion strains, locus YPL055C, strain LGE1, stronger effect = lower value",0.838
same,normalized growth,"S. cerevisiae deletion strains, locus YPL078C, strain atp4, stronger effect = lower value",1.04
same,normalized growth,"S. cerevisiae deletion strains, locus YPL106C, strain sse1, stronger effect = lower value",1.03
same,normalized growth,"S. cerevisiae deletion strains, locus YPL240C, strain hsp82, stronger effect = lower value",1
same,normalized growth,"S. cerevisiae deletion strains, locus YPL241C, strain CIN2, stronger effect = lower value",0.972
same,normalized growth,"S. cerevisiae deletion strains, locus YPL256C, strain CLN2, stronger effect = lower value",0.924
same,normalized growth,"S. cerevisiae deletion strains, locus YPR119W, strain clb2, stronger effect = lower value",0.955
same,normalized growth,"S. cerevisiae deletion strains, locus YPR141C, strain kar3, stronger effect = lower value",0.97
same,normalized growth,"S. cerevisiae deletion strains, locus YPR163C, strain tif3, stronger effect = lower value",0.979
same,normalized growth,"S. cerevisiae deletion strains, locus YPR167C, strain met16, stronger effect = lower value",0.975
same,normalized growth,"S. cerevisiae deletion strains, strain wtn01, stronger effect = lower value",0.972
same,normalized growth,"S. cerevisiae strains, strain wild type, stronger effect = lower value",0.958
